# From PubChem BioAssay (NCI)
# About 79,000 compounds went through this panel and 15% of them were active in at least one assay; those are over-represented in the sample as a whole. A number with no mark means an inactive call. Activity calls are given as the source filed them. No stated cut-off is given here; in the data, active means growth inhibition above about 70%; inactive means the rest.
# Legend:
# [1] = NCI Yeast Anticancer Drug Screen. Data for the rad50 strain (AID 155);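 further: 0% = growth of vehicle-only cultures of the same strain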; details: S. cerevisiae rad50 strain growth inhibition, hits give high values
# Outline: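 Cells are treated with compound, grown, and their growth is then scored against vehicle-only cultures of the same repair-deficient yeast strain.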
# [2] = NCI Yeast Anticancer Drug Screen. Data for the mec2-1 strain (AID 157); details: S. cerevisiae mec2-1 strain, hits give high values
# Outline: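 Compounds were applied to mec2-1 yeast cells. Their growth was then compared with that of vehicle-treated cultures to give growth inhibition.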
# [3] = NCI Yeast Anticancer Drug Screen. Data for the sgs1 mgt1 strain (AID 161);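 further: 0% = growth of cultures given vehicle only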; details: S. cerevisiae sgs1 mgt1 strain, hits give high values
# Outline: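 Compounds are added to genetically altered yeast, and growth is compared with cultures given vehicle alone to give percent inhibition.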
# [4] = NCI Yeast Anticancer Drug Screen. Data for the cln2 rad14 strain (AID 165);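 further: 0% = growth equal to vehicle treated cultures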; details: S. cerevisiae cln2 rad14 strain, hits give high values
# Outline: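 Strain: cln2 rad14 yeast, altered in cell cycle control and DNA damage repair. Read-out: growth inhibition vs vehicle.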
# [5] = NCI Yeast Anticancer Drug Screen. Data for the bub3 strain (AID 167); details: S. cerevisiae bub3 mutant strain, hits give high values
# Outline: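 Part of a panel of yeast mutants defective in DNA damage repair or cell cycle regulation. Each strain is grown with compound, and inhibition is calculated relative to solvent-treated cultures.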
# [6] = NCI Yeast Anticancer Drug Screen. Data for the mlh1 rad18 strain (AID 175); details: S. cerevisiae mlh1 rad18 strain growth inhibition, hits give high values
# Outline: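 A repair-deficient yeast strain is exposed to test compound, and growth is scored relative to vehicle-treated controls.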
# [7] = at 5.0 µM (retest, dose inferred, filed as 0.5)
# [8] = at 50.0 µM (retest, dose inferred, filed as 5.0)
SMILES,"growth inhibition [1, 7]","growth inhibition [1, 8]",growth inhibition ([1]; at 50.0 µM),"growth inhibition [2, 7]","growth inhibition [2, 8]",growth inhibition ([2]; at 50.0 µM),"growth inhibition [3, 7]","growth inhibition [3, 8]",growth inhibition ([3]; at 50.0 µM),"growth inhibition [4, 7] [%]","growth inhibition [4, 8]",growth inhibition ([4]; at 50.0 µM),"growth inhibition [5, 7]","growth inhibition [5, 8]",growth inhibition ([5]; at 50.0 µM),"growth inhibition [6, 7]","growth inhibition [6, 8]",growth inhibition ([6]; at 50.0 µM)
Clc1ccccc1C(Cc1c(Cl)cccc1Cl)Cn1ccnc1 (stereo not given),74% (active),78% (active),99.8% (active),58%,78% (active),99.8% (active),70% (active),91% (active),99.8% (active),62,86% (active),98.8% (active),75% (active),95% (active),99.7% (active),77% (active),92% (active),99.8% (active)
CCN(CC)c1c(C(=O)/C=C/c2ccc(OC)cc2)c(-c2ccccc2)nn(C)c1=O,17%,17%,78.1% (active),8%,8%,72.5% (active),5%,5%,69%,9,9%,77% (active),-4%,-4%,71.3% (active),8%,8%,70.2% (active)
CCOC(=O)/C(C#N)=C/c1ccccc1Br,11%,18%,50%,-19%,3%,20.4%,7%,13%,-0.75%,39,17%,3.6%,31%,20%,1.2%,-9%,-4%,6.6%
CCOc1ccc2c(ccc(/C=C\c3cc(C)c4cccnc4c3O)[n+]2C)c1,91% (active),92% (active),87.3% (active),81% (active),91% (active),89.2% (active),87% (active),93% (active),90% (active),67,87% (active),86.8% (active),59%,91% (active),82.8% (active),95% (active),93% (active),89% (active)
COC(=O)c1c2oc3c(C(=O)OC)cccc3nc-2cc(N)c1=O,0%,19%,30.2%,22%,56%,25.7%,6%,22%,8.8%,-5,-2%,-46.5%,49%,59%,66.5%,3%,44%,22.5%
COc1cc(C(c2cc3c(cc2OC(C)=O)OCO3)C(C(C)=O)C(C)=O)cc(OC)c1OC(C)=O (stereo not given),7%,18%,3.7%,-4%,18%,5%,-5%,0%,-18.9%,-1,1%,-16.4%,8%,13%,8.75%,3%,11%,-4.2%
Cc1cc(C=Nc2ccccc2)c(O)c2ncccc12,19%,96% (active),98.8% (active),10%,95% (active),99.3% (active),15%,98% (active),94.9% (active),8,98% (active),83.7% (active),0%,98% (active),99.1% (active),14%,99% (active),99.2% (active)
CN(Nc1ccc(Cl)cc1)c1ccc(Cl)cc1,1%,95% (active),73.2% (active),12%,98% (active),64%,0%,97% (active),79.2% (active),5,95% (active),53.1%,9%,97% (active),77% (active),-9%,96% (active),75.3% (active)
BrCc1ccccc1C[P+](c1ccccc1)(c1ccccc1)c1ccccc1,55%,98% (active),89.5% (active),52%,99% (active),90.7% (active),54%,99% (active),85.5% (active),25,97% (active),82.3% (active),47%,98% (active),89.7% (active),69%,98% (active),88.2% (active)
CC1(C)CCC2(CC1)CC(=O)OC(=O)C2,-159%,-162%,-3.9%,-50%,-54%,18.5%,-64%,-62%,6.6%,-59,-59%,27.8%,-71%,-82%,-3.4%,-145%,-117%,3.95%
NC(Cc1nn[nH]n1)C(=O)O (stereo not given),3%,-15%,-13.2%,-6%,-10%,-5.95%,-16%,-15%,-42.8%,-11,-6%,22.4%,10%,-13%,0.95%,-18%,-6%,-23%
OC1(c2ccccc2)CCC2CCCCC2C1 (stereo not given),3%,32%,94.4% (active),-4%,52%,96.5% (active),2%,69%,90.5% (active),-10,8%,89.5% (active),4%,49%,88.5% (active),-14%,63%,81.2% (active)
COC(=O)N/N=C(\C)C(CN1CCOCC1)C(c1ccccc1)c1cc2ccccc2oc1=O (stereo not given),10%,57%,-0.75%,-4%,56%,7.15%,14%,64%,-5.55%,14,70% (active),10.9%,21%,74% (active),8.15%,7%,61%,2.25%
COC(=O)c1ccc(SCCC(=O)CCl)cc1,23%,99% (active),99.3% (active),25%,99% (active),99.2% (active),24%,99% (active),99% (active),14,99% (active),98.7% (active),38%,99% (active),99.4% (active),27%,99% (active),99% (active)
O=C(CCC(NC(=O)OCc1ccccc1)C(=O)OCc1ccccc1)NC(CSCc1ccccc1)C(=O)NCC(=O)Oc1c(Cl)c(Cl)c(Cl)c(Cl)c1Cl (stereo not given),8%,51%,31%,9%,32%,28.8%,7%,35%,64.2%,-7,48%,45%,3%,59%,18.8%,8%,54%,60.7%
Cc1cc(O)cc(C)c1[N+](=O)[O-],5%,25%,55%,0%,24%,49.8%,-6%,41%,79.6% (active),-1,20%,23.6%,-1%,36%,29.3%,4%,41%,63.5%
CCOC(=O)CC[P+](Cc1ccccc1)(c1ccccc1)c1ccccc1,-32%,14%,64.9%,0%,0%,-1.5%,2%,3%,12.7%,4,-2%,-15.4%,1%,4%,18.4%,7%,21%,11%
Cc1ccc(NCCN(C)C)c2c(=O)c3c(O)cccc3sc12,95% (active),99% (active),67.3%,13%,100% (active),54.3%,30%,98% (active),60.7%,11,99% (active),58.7%,9%,99% (active),49.5%,29%,99% (active),55.8%
CN(C(=O)c1cccs1)C(=S)N1CCN(c2ccccc2)CC1,-26%,66%,79.8% (active),6%,68%,67%,-2%,70% (active),84.8% (active),-8,56%,49.9%,-14%,83% (active),61.3%,-18%,90% (active),67.2%
O=C1OC(c2ccccc2)(c2ccc(-c3ccccc3O)cc2)c2ccccc21 (stereo not given),87% (active),90% (active),94.2% (active),71% (active),92% (active),95.1% (active),89% (active),93% (active),93% (active),60,90% (active),92.9% (active),61%,90% (active),95.1% (active),92% (active),91% (active),93.5% (active)
